Records with an inconclusive call do not appear. Active and inactive are the calls of the source. Calls follow the shape of the dose curve; as a rule, active = well fitted inhibition curve with a large enough effect; inconclusive = small, poorly fitted or top-dose-only effect; inactive = flat fitted curve, though single readings scatter.
Also: nearly all actives have a fitted effect of over 60% in size.

The first assay concerns NIH3T3. In words: Cytotoxic Profiling of Annotated Libraries Using Quantitative High-Throughput Screening (AID 1296008). Also: potency is read from the fitted curve at half-maximal effect. As to max response: % is scaled to controls: 0 for no effect and ±100 for the full control effect. The conditions noted are these: Five cell lines viability, CellTiter-Glo ATP luminescence, 48-72 h; max response: stronger effect = lower value. In short, it runs like this: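 Compounds were pin-transferred onto cells and incubated 48 or 72 hr at 37 degree Celsius, 95% humidity. CellTiter-Glo was added, plates sat 10 min at room temperature, then ATP-coupled luminescence was imaged as the viability read-out.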
For the molecule `C[N+](C)([O-])CCNc1ccc(NCC[N+](C)(C)[O-])c2c1C(=O)c1c(O)ccc(O)c1C2=O`, the Potency was 0.0935 µM (active).
`CCC(C(=O)O)C1CCC(C)C(C(C)C(O)C(C)C(=O)C(CC)C2OC3(C=CC(O)[C@@]4(CC[C@](C)(C5CC[C@@](O)(CC)C(C)O5)O4)O3)C(C)CC2C)O1` (stereo not given in full): the Potency was 8.33 µM (active).
Same read-out and setting: in the case of `Cc1cncc2cccc(S(=O)(=O)N3CCCN(C(=O)CN)C[C@@H]3C)c12` it was 26.4 µM (active).
Still for that read-out and setting: in the case of `CCc1cnn2c(NCc3ccc[n+]([O-])c3)cc(N3CCCC[C@@H]3CCO)nc12` it was 0.105 µM (active).
As for `C=CC(=O)Nc1cc(NC(=O)c2ccc(C)c(NC(=O)c3ccno3)c2)cc(C(F)(F)F)c1`, the max response is -0.953% (inactive).
For `COc1cc2c(cc1O)CCC1C2CC[C@@]2(C)C1CC[C@@H]2O` (stereo not given in full), the Potency was 4.18 µM (active).
The same measure, in the same setting: the figure for `C[C@H](NCc1ccc(OCc2cccc(F)c2)cc1)C(N)=O` is 4.18 µM (active).
In the case of `CCCCCCCCCCCC(CC1OC(=O)C1CCCCCC)OC(=O)C(CC(C)C)NC=O` (stereo not given), the max response is 0.608% (inactive).
On to `C[C@H]1[C@@H](OC(=O)CCC(=O)O)O[C@@H]2O[C@@]3(C)CC[C@@H]4[C@H](C)CC[C@@H]1[C@@]24OO3`, for which the Potency was 20.9 µM (active).
Same read-out and setting: in the case of `COc1ccc(Nc2cc(-c3cnc(N)nc3)nc(N3CCOCC3)n2)cn1` it was 3.32 µM (active).
On to `COc1cccc2c1C(=O)c1c(O)c3c(c(O)c1C2=O)C[C@@](O)(C(=O)CO)C[C@@H]3O[C@H]1C[C@H](N)[C@H](OC2CCCCO2)[C@H](C)O1` (stereo not given in full), for which the Potency was 0.59 µM (active).
As for `CC(O)(C#Cc1ccc2c(c1)N(c1nc(N)ncc1Cl)CC2)c1nccs1` (stereo not given), the max response was -24.2% (inactive).
`CC(C)[C@H](CO)Nc1nc(Nc2cccc(Cl)c2)c2ncn(C(C)C)c2n1`: the Potency was 10.5 µM (active).

Another assay has as its system HACAT. In words: qHTS assay to identify novel small-molecules to repurpose for Merkel cell carcinoma treatment (AID 1296009). The following applies: MCC and control cell lines, CellTiter-Glo viability, 72 h; at 44.8 µM (top of the series) unless noted. In a few lines: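 Luminescence from CellTiter-Glo, read 10 min after addition at room temperature, reported viability following a 72 hr, 37 degree celsius treatment with NPC or MIPE compounds in titration; values normalized to plate controls.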
For orientation: In qHTS, concentration-response curves come from the screen itself.
`O=c1c(O)c(-c2ccc(O)c(O)c2)oc2cc(O)ccc12`: the outcome was inactive.
In the case of `CCCNC(=O)[C@H]1O[C@H]1C(=O)N[C@H](C(=O)N1CCC[C@@H]1C(=O)OC)C(C)CC` (stereo not given in full), the outcome was inactive.
Same read-out and setting: the entry for `OCCNC1CCCc2c1[nH]c1ccc(-c3ccccc3)cc21` (stereo not given) is “inactive”.
The same measure, in the same setting: in the case of `CN[C@H](CC(C)C)C(=O)N[C@H]1C(=O)N[C@@H](CC(N)=O)C(=O)N[C@@H]2C(=O)N[C@H]3C(=O)N[C@H](C(=O)N[C@H](C(=O)O)c4cc(O)cc(O)c4-c4cc3ccc4O)[C@H](O)c3ccc(c(Cl)c3)Oc3cc2cc(c3O[C@@H]2O[C@H](CO)[C@@H](O)[C@H](O)[C@@H]2O[C@H]2C[C@](C)(N)[C@H](O)[C@H](C)O2)Oc2ccc(cc2Cl)[C@H]1O` it was “inactive”; in that of `CN1[C@H]2CC(OC(=O)[C@@H](CO)c3ccccc3)C[C@H]1[C@H]1O[C@H]12` (stereo not given in full), “inactive [at 17.4 µM]”.
As to `C=CC(=O)Nc1cc(NC(=O)c2ccc(C)c(NC(=O)c3ccno3)c2)cc(C(F)(F)F)c1`, the molecule was classed as inactive.
For `CCCCCCCCCCCC(CC1OC(=O)C1CCCCCC)OC(=O)C(CC(C)C)NC=O` (stereo not given), the molecule was called inactive.

The record behind these values is PubChem BioAssay (NCATS).
